Assay [1] is described as follows: E. coli DRC41 culture turbidity changes, primary screen, E. coli filamentation inducer project, strain DRC41, OD650, 48 h (AID 1152).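 Note: E. coli MC1000 strain DRC41 lacking acrAB efflux pump and sulA.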 To be noted: E. coli DRC41 (acrAB sulA), higher = more signal, called active from +8 up or from −8 down.
A short description of assay [2]: small-molecule binders of probe aLefty1, primary screen, biochemical, small-molecule microarray, 635/667 nm fluorescence (AID 1153).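 Note: score merges spot fluorescence with signal-to-noise ratio from the scanned slide images.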 To be noted: higher = more signal.
Assay [3] in a line: PSAC antagonists in infected red cells, primary screen, cell-based, P. falciparum Indochina, OD700, 1 h (AID 1154). The following applies: P. falciparum Indochina infected RBC osmotic lysis, higher = more signal, called active from +8 up or from −8 down.
Assay [4] can be described thus: PSAC antagonists in infected red cells, primary screen, cell-based, P. falciparum Indochina, OD700, 2 h (AID 1155).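 Note: lysis reports solute entry through the parasite surface anion channel PSAC; channel blockers reduce lysis of infected cells.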 To be noted: P. falciparum Indochina infected erythrocytes, osmotic lysis OD700; higher = more signal, called active from +8 up or from −8 down.
The nature of assay [5]: osmotic lysis modulators in infected erythrocytes, primary screen, PSAC antagonist project, cell-based, P. falciparum Indochina, OD700, 3 h (AID 1156). The following applies: higher = more signal, called active from +8 up or from −8 down.
Assay [6] is described as follows: PSAC antagonists in infected red cells, primary screen, cell-based, P. falciparum Indochina, OD700, 18 h (AID 1157). The following applies: P. falciparum Indochina infected erythrocytes, osmotic lysis OD700, 18 h; higher = more signal, called active from +8 up or from −8 down.
Assay [7] in a line: modulators of S6 phosphorylation in cells, primary screen, cell-based, A549, cytoblot, luminescence, serum-stimulated (AID 1158).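 Note: serum-stimulated A549 lung adenocarcinoma cells; signal is phosphorylated S6 detected by cytoblot immunostaining with HRP secondary.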 The following applies: A549 phospho-S6 cytoblot, 5 h, higher = more signal.
Assay [8] deals with NADPH oxidase 2 (Homo sapiens) (UniProt P04839). Description: NOX2-dependent H2O2 signal modulators, primary screen, NOX inhibitor project, cell-based, HEK293-NOX2, PMA-stimulated, Amplex Red fluorescence (AID 1159). Note: test concentration not given here. The following applies: 45 min, higher = more signal, called active from +8 up or from −8 down.
NADPH oxidase 2 (Homo sapiens), sequence (P04839 whole entry, looked up): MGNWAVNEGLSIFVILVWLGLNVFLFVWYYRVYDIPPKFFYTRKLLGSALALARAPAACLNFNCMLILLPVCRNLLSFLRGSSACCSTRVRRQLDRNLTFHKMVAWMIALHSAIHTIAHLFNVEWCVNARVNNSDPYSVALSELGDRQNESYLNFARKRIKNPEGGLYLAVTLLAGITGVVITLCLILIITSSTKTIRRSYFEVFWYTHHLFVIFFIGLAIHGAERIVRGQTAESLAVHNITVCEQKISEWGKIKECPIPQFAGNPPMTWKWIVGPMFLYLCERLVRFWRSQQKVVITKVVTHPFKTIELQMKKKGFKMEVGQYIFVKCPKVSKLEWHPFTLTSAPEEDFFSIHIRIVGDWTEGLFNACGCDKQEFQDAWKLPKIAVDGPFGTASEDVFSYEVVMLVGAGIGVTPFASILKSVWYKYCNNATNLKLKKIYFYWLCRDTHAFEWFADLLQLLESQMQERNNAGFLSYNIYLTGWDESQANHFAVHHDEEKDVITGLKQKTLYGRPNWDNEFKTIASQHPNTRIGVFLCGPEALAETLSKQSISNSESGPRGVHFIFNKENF
The target in assay [9] is NADPH oxidase 4 (Homo sapiens) (UniProt Q9NPH5). As to the kind of experiment: NOX4-dependent H2O2 signal modulators, primary screen, NOX inhibitor project, cell-based, HEK293-NOX4, tetracycline-induced, Amplex Red fluorescence (AID 1160). The following applies: 45 min, higher = more signal, called active from +8 up or from −8 down.
NADPH oxidase 4 (Homo sapiens), sequence (Q9NPH5 whole entry, looked up): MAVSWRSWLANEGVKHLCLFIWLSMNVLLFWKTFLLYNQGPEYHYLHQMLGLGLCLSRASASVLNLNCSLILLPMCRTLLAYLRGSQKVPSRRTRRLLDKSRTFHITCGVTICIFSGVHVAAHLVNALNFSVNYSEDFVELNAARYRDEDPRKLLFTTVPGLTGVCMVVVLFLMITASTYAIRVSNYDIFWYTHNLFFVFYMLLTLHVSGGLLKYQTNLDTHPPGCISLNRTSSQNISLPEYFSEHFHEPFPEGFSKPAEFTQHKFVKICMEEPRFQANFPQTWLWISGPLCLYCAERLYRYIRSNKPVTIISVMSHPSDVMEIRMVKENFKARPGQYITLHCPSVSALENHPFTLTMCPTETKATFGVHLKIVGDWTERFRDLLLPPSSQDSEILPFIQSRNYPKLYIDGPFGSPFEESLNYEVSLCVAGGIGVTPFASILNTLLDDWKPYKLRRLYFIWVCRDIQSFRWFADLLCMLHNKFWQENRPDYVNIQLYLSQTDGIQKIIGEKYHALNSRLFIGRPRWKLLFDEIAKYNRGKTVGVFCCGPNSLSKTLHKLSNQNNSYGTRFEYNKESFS
Assay [10] concerns the target NADPH oxidase 5 (Homo sapiens) (UniProt Q96PH1). Description: NOX5-dependent H2O2 signal modulators, primary screen, NOX inhibitor project, cell-based, HEK293-NOX5, Amplex Red fluorescence (AID 1161). To be noted: HEK293-NOX5, ionomycin, 45 min, higher = more signal.
Assay [11] is described as follows: A549 cell viability effects, profiling panel, calcein-AM fluorescence, 48 h, basal (AID 1162). Note: test concentration not given here. The following applies: higher = more signal.
Assay [12] in a line: adipocyte viability effects, profiling panel, cell-based, 3T3-L1 adipocytes, calcein-AM fluorescence, 48 h, basal (AID 1163). Note: test concentration not given here. The following applies: 3T3-L1 adipocytes viability, higher = more signal.
Assay [13] in a line: HepG2 cell viability effects, profiling panel, calcein-AM fluorescence, 48 h, basal (AID 1164). Note: test concentration not given here. The following applies: higher = more signal.
Assay [14] is described as follows: MM1S cell viability effects, profiling panel, calcein-AM fluorescence, 48 h, basal (AID 1165).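 Note: viability of MM1S multiple myeloma cells under basal unstimulated conditions; test concentration not given here.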 To be noted: higher = more signal.
The nature of assay [15]: basal RPMI8226 viability, no added stimulus, profiling panel, cell-based, calcein-AM fluorescence, 48 h, PK04 Diversity Set (AID 1166).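 Note: cells grown under basal conditions without added stimulus; test concentration not given here.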 To be noted: RPMI8226 myeloma viability, higher = more signal.
The nature of assay [16]: basal HepG2 mitochondrial membrane potential changes, profiling panel, cell-based, JC-1 fluorescence, 24 h, 100 nL compound (AID 1167). Note: test concentration not given here. The following applies: higher = more signal.
A short description of assay [17]: basal 3T3-L1 adipocyte mitochondrial potential changes, profiling panel, cell-based, JC-1 fluorescence, 3T3-L1 adipocytes, 24 h, 100 nL compound (AID 1168). Note: test concentration not given here. The following applies: JC-1 mitochondrial fluorescence, higher = more signal, called active from +8 up or from −8 down.
Assay [18] is described as follows: basal RPMI8226 mitochondrial membrane potential changes, profiling panel, cell-based, JC-1 fluorescence, 24 h, 100 nL compound (AID 1169). Note: test concentration not given here. To be noted: RPMI8226 myeloma, JC-1 mitochondrial potential fluorescence, higher = more signal.
The nature of assay [19]: basal MM1S mitochondrial membrane potential changes, profiling panel, cell-based, JC-1 fluorescence, 24 h, 100 nL compound (AID 1170). Note: test concentration not given here. The following applies: higher = more signal.
Assay [20] in a line: A549 lung cancer cell viability effects, profiling panel, resazurin fluorescence, 24 h, PK04 Diversity Set (AID 1171). Note: test concentration not given here. To be noted: higher = more signal, called active from +8 up or from −8 down.

Activity calls are given as the source filed them.

NADPH oxidase 5 (Homo sapiens), sequence (Q96PH1 whole entry, looked up): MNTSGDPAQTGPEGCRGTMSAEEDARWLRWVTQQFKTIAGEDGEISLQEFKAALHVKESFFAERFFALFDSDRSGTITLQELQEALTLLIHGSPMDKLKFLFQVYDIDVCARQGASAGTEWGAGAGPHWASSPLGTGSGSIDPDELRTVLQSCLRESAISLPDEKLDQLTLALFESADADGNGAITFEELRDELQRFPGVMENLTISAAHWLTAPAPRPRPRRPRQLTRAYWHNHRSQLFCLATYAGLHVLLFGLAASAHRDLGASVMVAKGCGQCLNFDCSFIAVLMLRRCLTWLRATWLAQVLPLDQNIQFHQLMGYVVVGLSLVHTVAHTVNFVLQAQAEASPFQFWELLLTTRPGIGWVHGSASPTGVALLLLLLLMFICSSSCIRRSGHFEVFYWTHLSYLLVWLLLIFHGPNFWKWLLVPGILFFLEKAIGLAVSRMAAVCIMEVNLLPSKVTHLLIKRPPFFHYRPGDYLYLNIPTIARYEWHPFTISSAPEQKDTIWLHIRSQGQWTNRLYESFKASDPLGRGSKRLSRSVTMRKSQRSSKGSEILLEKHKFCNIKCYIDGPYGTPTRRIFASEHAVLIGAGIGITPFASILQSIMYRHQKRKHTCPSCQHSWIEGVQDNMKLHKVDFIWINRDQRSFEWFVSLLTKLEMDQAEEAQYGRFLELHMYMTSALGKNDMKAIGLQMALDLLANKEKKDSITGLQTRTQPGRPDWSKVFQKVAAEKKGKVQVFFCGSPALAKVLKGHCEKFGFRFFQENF

Regarding `CC(=O)N1Cc2ccccc2C[C@@]2(N=C(c3ccc(OCCCO)cc3)O[C@H]2c2ccccc2)C1=O`, the z-score in assay [1] was 1.6 (inactive); in assay [3], 24.1 (active); in [4] it was 8.42 (active); in assay [5], 2.76 (inactive); in assay [6], 0.944 (inactive); in [7], 2.14. For the same molecule, the z-score is -4.15 (inactive) in assay [8]; 0.144 (inactive) in assay [9]; -2.86 in assay [10]; -1.09 in assay [11]; 0.609 in [12]; -1.31 in assay [13]. Moreover, the z-score in assay [14] is -2.19; in assay [15] it was -3.36; in assay [16], 1.8; in assay [17], 0.234 (inactive); in [18], -1.15; in [19], -0.438. In [20], the z-score was -2.8 (inactive). In assay [2], the composite z-score was 1.29.
Consider `CCCC[C@H]1OB(O)C[C@H]2C1=C(COc1ccccc1)C[C@H]1C(=O)N(Cc3ccccc3)C(=O)[C@H]12`, for which the z-score in [1] was -0.288 (inactive); in assay [3], 6.03 (inactive); in assay [4] it was 1.38 (inactive); in [5] it was 0.0146 (inactive); in assay [6], 0.475 (inactive); in assay [7], -0.056. Also, the z-score in assay [8] was -0.0336 (inactive); in assay [9], 0.143 (inactive); in [10] it was 0.245; in assay [11] it was 0.358; in assay [12], 0.488; in [13] it was -0.429. In addition, the z-score is -1.09 in [14]; -1.08 in assay [15]; 0.989 in assay [16]; 0.241 (inactive) in [17]; -0.163 in assay [18]; -0.446 in assay [19]. Also, in [20], the z-score was 0.574 (inactive). The molecule further gave a composite z-score in [2] of 0.179.
`C=C[C@H](C)[C@H](OC(=O)Nc1ccc(OC)cc1)c1ccc(O)c2ccccc12`: the z-score in [1] was -0.222 (inactive); in assay [3], 1.71 (inactive); in assay [4], 0.435 (inactive); in assay [5] it was -0.554 (inactive); in assay [6], -0.187 (inactive); in assay [7], 0.486. Also, the z-score is -5.39 (inactive) in [8]; -1.77 (inactive) in assay [9]; -0.256 in assay [10]; -0.697 in assay [11]; 0.256 in assay [12]; -1.87 in assay [13]. In addition, the z-score in assay [14] is -2.98; in [15] it was -4.25; in assay [16], -3.3; in [17] it was -1 (inactive); in [18] it was -1.03; in [19], -2.07. Moreover, in assay [20], the z-score is -0.232 (inactive). In addition, the composite z-score in assay [2] worked out at 0.0313.
For `CN(C)CCCCNC(=O)[C@@H]1C[C@@H]2C(=O)N[C@@H](CCCCN)C(=O)N2[C@@H]1c1cccc(OCCO)c1`, the z-score in assay [1] is -0.389 (inactive); in assay [3], 2.51 (inactive); in [4], 0.337 (inactive); in [5], -1.21 (inactive); in assay [6], -0.0182 (inactive); in assay [7] it was -0.446. The z-score in assay [8] was 1.36 (inactive); in assay [9], 1.05 (inactive); in assay [10], 1.43; in assay [11] it was -0.144; in assay [12] it was -0.736; in [13], -1.03. Besides, the z-score is -0.058 in assay [14]; 0.376 in assay [15]; -1.01 in assay [16]; -0.0937 (inactive) in assay [17]; -0.737 in assay [18]; -0.0289 in assay [19]. For the same molecule, in [20], the z-score was -0.391 (inactive). For the same molecule, the composite z-score in assay [2] came to 0.837.
As to `COc1ccc([Si](C)(C)[C@H]2[C@H](CCO)O[C@@]3(C(=O)N(Cc4ccccc4)c4ccc(N5C(=O)COc6ccccc65)cc43)[C@@H]2C)cc1`, the z-score is 0.592 (inactive) in [1]; 5.33 (inactive) in [3]; 2.16 (inactive) in [4]; 1.3 (inactive) in assay [5]; 1.65 (inactive) in [6]; 2.08 in assay [7]. The z-score in [8] was -1.74 (inactive); in [9], 1.53 (inactive); in assay [10] it was 0.595; in [11], -0.831; in assay [12] it was 0.281; in [13], -3.01. For the same molecule, the z-score in assay [14] is -3; in assay [15], -3.25; in assay [16] it was -0.111; in [17], 1.46 (inactive); in assay [18] it was -0.855; in assay [19], -1.47. In assay [20], the z-score was -1.74 (inactive). The same molecule returned a composite z-score in assay [2] of 0.167.
Consider `Cc1ccc([C@H]2C(C(=O)O)=C[C@@H](C(C)C)N2S(=O)(=O)c2ccc(C)cc2)cc1`, for which the z-score in assay [1] is -1.01 (inactive); in assay [3] it was 0.297 (inactive); in assay [4], 0.711 (inactive); in [5] it was -0.539 (inactive); in assay [6], 0.734 (inactive); in assay [7] it was -0.365. Further, the z-score is 0.79 (inactive) in [8]; -1.06 (inactive) in [9]; -0.32 in [10]; -0.828 in assay [11]; -0.762 in [12]; -0.639 in [13]. Besides, the z-score in assay [14] was 0.0411; in assay [15], -1.48; in assay [16] it was -0.713; in assay [17] it was -0.385 (inactive); in [18] it was 0.59; in [19], -0.809. The z-score in [20] was -0.194 (inactive). For the same molecule, the composite z-score in assay [2] was determined as 0.121.
Regarding `CCCCN1CC=CC23O[C@@H]4/C=C\CCCOC(=O)C4[C@H]2C(=O)N(C(C)CO)[C@@H]3C1=O` (stereo not given in full), the z-score was 0.65 (inactive) in assay [1]; 1.43 (inactive) in assay [3]; 1.06 (inactive) in assay [4]; 1.96 (inactive) in assay [5]; 0.405 (inactive) in assay [6]; 0.199 in assay [7]. In addition, the z-score in [8] is 0.889 (inactive); in assay [9], 0.124 (inactive); in [10] it was 1.5; in assay [11], -0.455; in assay [12], -0.455; in assay [13], -0.564. Further, the z-score in [14] is 0.35; in assay [15], 1.4; in assay [16] it was 0.698; in assay [17] it was 0.0147 (inactive); in [18], -0.546; in [19], -1.11. Also, the z-score in assay [20] was -0.249 (inactive). The same molecule had a composite z-score in [2] of -0.206.
Regarding `COCCOC(=O)N1C(=O)[C@@]2(c3cc(C#CCC(C(=O)OC)C(=O)OC)ccc31)[C@H](c1ccccc1OCCO)N1[C@H](c3ccccc3)[C@H](c3ccccc3)OC(=O)[C@H]1[C@@H]2C(=O)Nc1nc2ccccc2s1`, the z-score in assay [1] was 4.44 (inactive); in assay [3], 11.7 (active); in assay [4], 1.48 (inactive); in [5] it was 0.444 (inactive); in assay [6] it was -0.734 (inactive); in assay [7], 3.72. In addition, the z-score in assay [8] is 1.18 (inactive); in [9], 1.19 (inactive); in assay [10] it was -0.494; in assay [11], 1.7; in assay [12] it was 0.321; in [13], 1.4. For the same molecule, the z-score in [14] was -0.569; in [15] it was -0.922; in [16], -2.31; in assay [17], 0.844 (inactive); in [18], -0.76; in [19], -0.578. The z-score in assay [20] is -0.0543 (inactive). Besides, in [2], the composite z-score came to 0.437.

These data come from PubChem BioAssay.
